# PP1 counter – PP1-alpha (human) inhibition in PP5 counter-screen; inhibition, % at 6.7 µM; purified PP1alpha, OMFP fluorescence; 0.9% of 320,000 active; P62136;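 active = inhibition above the mean inhibition of all tested compounds plus 3 SD, computed separately for each screening campaign, cut at about 15% in these data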
# PAFAH1B3 FP inh – blocks human PAF acetylhydrolase 1B catalytic subunit 3; Q15102; recombinant PAFAH1B3, FP-rhodamine probe, fluorescence polarization; inhibition, % at 3.39 µM; 0.28% of 340,000 active;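 active = inhibition above the screen-wide average of all tested compounds plus 3 SD, cut at about 25% in these data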
# PAFAH2 FP inh – inhibitors of human PAFAH2; Q99487; recombinant PAFAH2, FP-rhodamine activity probe, fluorescence polarization; inhibition, % at 3.39 µM; 0.99% of 340,000 active; AID 492956;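 active = inhibition above the mean over all tested compounds plus 3 SD, cut at about 30% in these data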;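 also: inhibitors block probe labeling of enzyme so polarization drops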
# pPAFAH FP inh – inhibitors of human plasma PAF acetylhydrolase (pPAFAH). recombinant pPAFAH, FP-rhodamine probe fluorescence polarization. Q13093. 1.5% of 330,000 active. inhibition, % at 3.39 µM;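 active = inhibition above the mean inhibition across the screen plus 3 SD, cut at about 25% in these data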;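 also: inhibitors block binding of the rhodamine activity-based probe so polarization drops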
# PAFAH1B2 FP inh – blocks human PAF acetylhydrolase 1b catalytic subunit 2; P68402; 1.2% of 340,000 active; inhibition, % at 3.39 µM; recombinant PAFAH1B2, FP-rhodamine activity probe, fluorescence polarization; AID 492953;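 active = inhibition above the mean of all tested compounds plus 3 SD, cut at about 24% in these data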
# PP5 primary – blocks human protein phosphatase 5 activity. P53041. inhibition, % at 6.7 µM. AID 1987. purified PP5c, OMFP substrate fluorescence. 0.18% of 320,000 active;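 active = inhibition above the campaign's mean inhibition across all tested compounds plus 3 SD, cut at about 9.5% in these data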
# Target sequence (P53041 whole entry, looked up): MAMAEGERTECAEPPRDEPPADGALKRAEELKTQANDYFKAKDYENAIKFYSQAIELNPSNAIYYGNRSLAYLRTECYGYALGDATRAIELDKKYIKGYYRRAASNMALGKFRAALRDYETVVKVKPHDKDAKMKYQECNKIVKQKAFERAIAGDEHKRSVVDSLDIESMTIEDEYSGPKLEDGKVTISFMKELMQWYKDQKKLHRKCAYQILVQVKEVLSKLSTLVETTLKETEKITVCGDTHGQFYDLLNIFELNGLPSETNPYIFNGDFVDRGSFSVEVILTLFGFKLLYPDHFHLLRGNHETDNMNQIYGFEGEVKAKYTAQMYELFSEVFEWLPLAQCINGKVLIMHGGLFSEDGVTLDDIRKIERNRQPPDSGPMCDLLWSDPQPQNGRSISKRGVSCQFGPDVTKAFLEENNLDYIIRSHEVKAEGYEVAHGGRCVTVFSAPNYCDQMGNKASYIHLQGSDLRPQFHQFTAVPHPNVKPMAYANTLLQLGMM
# PAFAH2 FP conf – confirmation of human PAFAH2 inhibitors. inhibition, % at 3.39 µM. shares compounds with PAFAH2 FP inh. 65% of 2,300 active. recombinant PAFAH2, FP-rhodamine activity probe, fluorescence polarization;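 active = mean inhibition over three repeats above a set limit taken from the earlier primary screen, cut at about 30% in these data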;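 also: inhibitor blocks binding of rhodamine activity probe so polarization falls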
# Hits are given with their value; . = inactive; / = not tested or not shown. In the library only some 3.4% were active in any assay of this set; here they are far more common.
SMILES,PP1 counter,PAFAH1B3 FP inh,PAFAH2 FP inh,pPAFAH FP inh,PAFAH1B2 FP inh,PP5 primary,PAFAH2 FP conf
Cc1ccc(C(=O)CC(=O)c2ccccc2)cc1,.,.,.,.,.,.,/
CCCCCCNc1c([N+](=O)[O-])c(=O)sc2ccccc12,.,.,.,.,.,.,/
CCCCCCCCSc1nnc2[nH]c(=O)cc(N)n12,.,.,.,.,.,.,/
Cc1c(Cl)cnc(NC(=O)COC(=O)c2cccs2)c1Cl,.,.,57.6,.,.,.,41.1
COc1cc(NC(=O)c2cc3ccccc3cc2O)c(OC)cc1Cl,.,.,.,.,.,.,/
CCOC(=O)C/C(C)=N/NC(=O)CNc1cccc(Cl)c1C,.,.,72.3,.,.,.,63.0
COC(=O)C(C(C)=O)C1=C/C(=N\S(=O)(=O)c2ccc(C)cc2)c2ccccc2C1=O (stereo unspecified),.,.,.,.,.,.,/
O=C(CSc1nnc(-c2ccccc2)n1-c1ccccc1)c1cccs1,.,.,43,.,.,.,.
O=c1c2sccc2[nH]c(=S)n1Cc1ccccc1,.,.,62.5,.,.,.,52.4
CC(C)=CC(=O)OCC(=O)Nc1ccc(F)cc1Cl,.,.,47.2,.,.,.,41.1
COc1ccc(-c2ccc(-c3cc(=O)oc4cc(OC)c(OC)c(OC)c34)cc2)cc1,/,.,.,.,.,/,/
COc1cccc(C(=O)OCC(=O)Nc2cc(C)on2)c1OC,/,.,73.6,.,.,/,51.9
O=C(COC(=O)/C=C/c1cccs1)Nc1cccc(S(=O)(=O)N2CCOCC2)c1,.,.,67.8,.,.,.,55.6
C/C(=N/OC(=O)c1ccc(C)cc1)c1cccs1,.,.,70,.,.,.,52
C/C=C/C(=O)OCC(=O)Nc1cc(-c2cc(C)c(C)cc2C)nn1-c1ccccc1,.,.,40.8,.,.,.,30.2
Cc1ccc(S(=O)(=O)N2CCOCC2)cc1C(=O)OCC(=O)Nc1ccc2c(c1)OCO2,.,.,37.3,.,.,.,.
CCCCC1=NN2C(=N)CC(=O)N=C2S1,.,.,33.4,.,.,.,.
CC1CC1C(=O)OCC(=O)NC(=O)c1ccc(C(C)(C)C)cc1 (stereo unspecified),/,.,.,.,.,/,/
COc1ccccc1CNC(=O)COC(=O)c1c[nH]c2ccccc12,/,.,33.4,/,.,/,.
O=C(OC1CO[C@H]2O[C@@H]1[C@H](OC(=O)c1ccccc1)[C@H]2OC(=O)c1ccccc1)c1ccccc1 (stereo partly specified),.,/,/,.,/,.,/
Cc1ccc(/C=C/C(=O)OCC(=O)NC(C)C)o1,.,.,34.8,.,.,.,.
C[n+]1c(-c2ccccc2)cc2c(=Cc3ccccc3)c3ccccc3n21,/,.,58.5,/,.,/,.
CC(CCc1ccccc1)NC(=O)COC(=O)c1cccs1 (stereo unspecified),.,.,60.4,.,.,.,44.1
COc1ccccc1C(=O)NCc1ccccn1,.,.,.,.,.,.,/
Cc1ccc(Nc2nc(-c3c(C)nc4ncccn34)cs2)cc1,.,.,.,.,.,.,/
SMILES,PP1 counter,PAFAH1B3 FP inh,PAFAH2 FP inh,pPAFAH FP inh,PAFAH1B2 FP inh,PP5 primary,PAFAH2 FP conf
CC(C)(C)c1ccc(S(=O)(=O)N2CC(C(=O)O)Oc3ccc(Cl)cc32)cc1 (stereo unspecified),.,.,34,.,.,.,.
O=C(COC(=O)/C=C/c1ccc(F)cc1)NCc1cccs1,.,.,61.7,.,.,.,46.6
CC1CCCC(NC(=O)COC(=O)c2ccc3ncsc3c2)C1C (stereo unspecified),.,.,85.3,.,.,.,76.3
Cc1ccc(/C=C2\SC(=S)N(CCC(=O)NNC(=O)c3ccccc3O)C2=O)cc1,.,.,.,.,.,.,/
CC(C)(C)NC(=O)COc1coc(CN2CCN(Cc3ccccc3)CC2)cc1=O,.,.,.,.,.,.,/
Cc1cnc(C(=O)Nc2nnc(SCc3c(Cl)cccc3Cl)s2)cn1,.,.,59.7,.,.,.,49.7
Cc1c(NC(=O)C(C)N(c2ccccc2)S(C)(=O)=O)c(=O)n(-c2ccccc2)n1C (stereo unspecified),.,.,.,.,.,.,/
CC(C)(C)[C@H]1COC(=O)CCCC/C=C\C[C@H](CC(=O)NCCO)C(=O)N1,/,.,.,.,.,/,/
Cc1cc(C(=O)OCC(=O)NC2CCC(C)CC2)c(C)o1 (stereo unspecified),.,.,71.5,.,.,.,68.9
O=C(NC1CCCCC1)C(c1ccncc1)N(C(=O)Cn1nnc(-c2cccs2)n1)C1CCCC1 (stereo unspecified),.,.,62,.,.,.,54
